# Pf Dd2 growth – qHTS Primary assay for Inhibitors of Plasmodium falciparum Dd2 growth in vitro; P. falciparum Dd2 growth, SYBR Green, 72 h; actives 4.3% (n = 120,000); Potency, µM (highest dose often 28.9 µM), for inactives: top-dose activity, negative = inhibition, hits mostly inhibitors; active = well fitted inhibition curve with a large enough effect;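 note: plate controls were DMSO vehicle for no effect and reference drug for full effect; nearly all actives have a fitted effect of over 65% in size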
#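 Infected erythrocytes (Dd2, 0.3% parasitemia, 2.5% hematocrit final) are added to compound in RPMI-1640/Albumax II medium, grown 72 h at 37C in low oxygen, then lysed with saponin/Triton-X containing SYBR Green and read by fluorescence.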
# * hit, by the source's call; i = inactive; [ ] = remark or other dose. The full list was thinned out, with hits kept by preference. Potency is the fitted concentration of half-maximal effect.
SMILES,Pf Dd2 growth
O=C(c1ccc(C(F)(F)F)cc1)N1CCC(N2CCNC2=O)CC1,9%
COCCOCC(=O)N1CCOc2ccc(CN3CCc4ccccc4C3)cc2C1,11µM*
CN1C[C@@H](NC(=O)c2ccccn2)C[C@H]1c1nc(-c2ccc(Cl)cc2)no1,i
COC(=O)[C@@H](Cc1cccnc1)NC(=O)[C@H]1CN(C(=O)Nc2ccccc2)CCN1S(=O)(=O)c1ccccc1,-15%
CCn1c(C)c(C)c2cc(C(=O)NCc3ccc(F)cc3)ccc21,i
Cc1cnc(C(=O)N2CCCN(S(=O)(=O)c3ccccc3)CCC(=O)NCC2)cn1,19%
COCC(=O)N[C@H]1C[C@@H](Cc2cc(CO)on2)C1(C)C,-6%[44.1 µM]
COc1ccc(C2c3[nH]c4ccc(OC)cc4c3CCN2C(=O)Nc2ccccc2)cc1 (stereo not drawn),6.3µM*
CCS(=O)(=O)N1CCCOCCNC(=O)[C@@H]2CCC[C@@H]21,12%
COc1ccc2c(=O)n(CC(=O)N3CCCOCC3)ccc2c1OC,-18%
COc1ccc(-c2cnc3n[nH]c(-c4sccc4C)c3n2)cc1OC,-15%[44.1 µM]
Cc1ncccc1C(=O)N1CCCN(Cc2ccncc2)C(c2ccccc2)CC(=O)NCC1 (stereo not drawn),11µM*
CN1Cc2ccc(NCc3ccccc3)nc2C(C)(C(=O)NC2CCC2)C1 (stereo not drawn),4µM*
CCOC(=O)c1c(C)oc2nc(C)nc(N3CCN(c4cc(Cl)ccc4C)CC3)c12,8.9µM*
Cc1ccc(C(=O)N2CCC3(CC2)CC(N2CCN(CC(C)C)CC2)CCO3)s1 (stereo not drawn),i
COCCN1C(=O)c2ccccc2C(C(=O)Nc2nc3ccccc3[nH]2)C12CCCCC2 (stereo not drawn),1.8µM*
Cc1cc(-c2cc3[nH]ccc3c(C(=O)NCc3c(C)cc(C)[nH]c3=O)n2)ccn1,-22%[44.1 µM]
Cn1ccnc1CN1CCN2C(=O)N(c3ccccn3)C[C@H]2C1,-12%[44.1 µM]
O=C(c1nc(-c2cccc(C(F)(F)F)c2)c2cnccn12)N1CCOCC1,-4%
O=C(NCc1ccccc1)N1CCN2C(=O)N(C3CCOCC3)C[C@H]2C1,3%[44.1 µM]
CC(C)CNc1ccc2c(n1)C(C)(C(=O)N1CCC1)CN(Cc1ccccc1)C2 (stereo not drawn),i
O=C(CCc1nc2ccccc2s1)N1CCC(c2noc(-c3ccccc3)n2)C1 (stereo not drawn),-7%[5.79 µM]
COc1ccccc1N1CCN([C@@H]2[C@H](O)[C@H](CO)O[C@@H]2CNC(C)=O)CC1,-4%
COCCNC(=O)[C@@H]1C[C@H](Oc2ccccc2)CN1C(=O)COc1ccccc1,6%
O=C(c1ccccn1)N1CCC(N2CC(OCC3CC3)C23CCOCC3)CC1 (stereo not drawn),-8%
SMILES,Pf Dd2 growth
COCC1CN(C)CC12CCN(C(=O)Cc1cccc(Cl)c1)CC2 (stereo not drawn),i
Cc1ccc(-c2ncc(C(=O)NCCN3CCN(C)CC3)c(-c3ccncc3)n2)cc1,-28%
O=C1CC(c2ccccc2)N(Cc2ccncc2)CCCN(C(=O)c2ccc3ncccc3c2)CCN1 (stereo not drawn),6.3µM*
NC1(C(=O)N2CCC(c3nnc(Cn4ccnc4)n3C3CC3)CC2)CC1,9%
CCOC(=O)C1CCN(C(=O)CC(c2ccc(OC)c(OC)c2)c2c[nH]c3c(CC)cccc23)CC1 (stereo not drawn),1.3µM*
Cc1ccc(C)c(N2CCN(C(=O)Cn3c(C)c4cnn(-c5ccccc5)c(=O)c4c3C)CC2)c1,i
O=C(CC1CCOC2(CCN(S(=O)(=O)Cc3ccccc3)CC2)C1)N1CCOCC1 (stereo not drawn),9%
COc1ccc(C)cc1NC(=O)N1CC2CC(C1)[C@H]1CCCC(=O)N1C2 (stereo partly drawn),0%
CCOCCN1C(=O)COC[C@@H]1[C@H](O)c1ccc(NC(=O)C2CCCCC2)cc1,-23%[44.1 µM]
COCCCN1C(=O)c2[nH]nc(-c3cc(C)ccc3O)c2C1c1ccc(F)cc1 (stereo not drawn),-29%
Cc1nonc1CC(=O)N1CCC(O)(CN2CCOCC2)C(C)(C)C1 (stereo not drawn),-15%
COC(=O)c1ccc2nc(C[C@@H]3C[C@@H](C(C)C)[C@H](CNC(=O)c4cccnc4)C=C3C)[nH]c2c1,7.9µM*
CCOc1ccc2c(c1)c(=O)c(C(=O)c1ccc(CC)cc1)cn2CC(=O)Nc1ccccc1OC,-7%
CCOc1cc(CN2CCC(C(Cc3ccccc3F)N(C)C(=O)c3cccs3)CC2)ccc1O (stereo not drawn),4µM*
CCN1C(=O)C2CC3(CCN(C(=O)Cc4ccccc4)CC3)CN2C1=O (stereo not drawn),i
Cc1cc2nc3n(c(=O)c2n1CC(=O)Nc1ccc(F)c(Cl)c1)CCCC3,153%
O=C(COc1ccc(F)cc1F)N1CCCC(Cc2nc3ccccc3[nH]2)C1 (stereo not drawn),i
CCOC(=O)C1=C(CN(CC)Cc2ccccc2)NC(=O)NC1c1ccc(OC)cc1 (stereo not drawn),i
CCOC(=O)c1c(C)sc(-c2c(-c3cc(C)ccc3C)[nH]c3c2c(=O)[nH]c(=O)n3C)c1O,-6%
O=S(=O)(c1ccccc1)c1nnn2c1nc(NC1CC1)c1ccccc12,-9%
Cc1c(CN(C)Cc2cccc3ncccc23)c(=O)n(-c2ccccc2)n1C,-4%
COc1ccc(NC(=O)N2CCc3c(C(=O)N(C)Cc4ccco4)cccc32)cc1,-15%
CCC(=O)Nc1sc2c(c1C(=O)Nc1ccc(OC)cc1)CCC(C(C)(C)C)C2 (stereo not drawn),-2%
CCOc1cc(=O)n2c(c1C(=O)Nc1ccc(F)cc1Cl)CCCC2,24%
Cc1nc2c(c(NC3CC3)n1)CCN(C(=O)CCc1ccncc1)CC2,-13%
SMILES,Pf Dd2 growth
CNC(=O)[C@@H]1C[C@@H](O)CN1C1CCN(C(=O)c2cccc(OC)c2)CC1,-6%
CCc1ccccc1Nc1sc(C(=O)c2ccccc2)c(N)c1S(=O)(=O)c1ccccc1,11µM*
O=C(c1ccc2c(c1)OCO2)N1CCC(N2Cc3ccccc3C2=O)CC1,22%
O=C(Cn1ncc2c3ccccc3n(Cc3ccc(Cl)cc3)c2c1=O)NCCCc1ccccc1,34%[0.594 µM]
O=C(NC1CCCCCC1)c1ccc(N2CC3CC(C2)[C@H]2CCCC(=O)N2C3)nc1 (stereo partly drawn),-4%
CN1CCC(C(=O)N2Cc3ccccc3CC3(CCN(Cc4ccc(O)cc4)C3)C2)CC1 (stereo not drawn),0%
CCCc1ncncc1C(=O)NC1CC(c2nnc(CO)n2C2CC2)C1 (stereo not drawn),-2%
CC(C)CN1CC(C(=O)N(Cc2nccn2C)C2CC2)CC1=O (stereo not drawn),15%
COc1cc(C2c3c(-c4c(C)cc(C)cc4O)n[nH]c3C(=O)N2CCO)cc(OC)c1OC (stereo not drawn),i
CCOc1ccccc1C(=O)N1CCc2[nH]nc(C(=O)NCCCc3ccccc3)c2C1,-16%
CCOc1ccc(-c2cc3nc(C4CCN(C(=O)OC(C)(C)C)CC4)c(C(=O)Nc4c(C)cccc4C)cn3n2)cc1,2.5µM*
O=C(C[C@@H]1CCNC[C@@H]1Cc1cc(CC2CCCCC2)on1)NCc1ccco1,i

# Screening data from PubChem.
